The values that follow come from PubChem BioAssay (EPA / NIEHS).

Inconclusive results are not listed. The source made the active and inactive calls. The calls were made as follows, unless noted: active = hit-call score of the fitted dose curve at least 0.9, where 1 is the maximum; inactive = score below 0.9.

Assay [1] concerns the target Paired box protein Pax-6 (Homo sapiens) (UniProt P26367). As to the kind of experiment: ATG_Pax6_CIS: Attagene CIS-FACTORIAL HepG2 Assay for human Paired Box 6 (PAX6) (AID 2282956). Particulars: HepG2 CIS-FACTORIAL PAX6 reporter transcription, RNA readout; actives raise or lower the signal. Put shortly: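 DMSO-referenced bidirectional fits of reporter mRNA fluorescence; HepG2 with transient cis-promoter MRTUs, 24 h post-dose, RT-PCR plus capillary electrophoresis detection.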

Assay [2] in a line: ATG_PXRE_CIS: Attagene CIS-FACTORIAL HepG2 Assay for human Pregnane X Receptor Element (PXRE) (AID 2282957). Particulars: HepG2 Attagene CIS-FACTORIAL PXRE reporter, mRNA; actives raise or lower the signal. Put shortly:
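Bidirectional activity, baselined to DMSO, derived from reporter mRNA fluorescence (RT-PCR plus capillary electrophoresis) in HepG2 cells bearing cis-promoter reporter units, 24 h exposure.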

The nature of assay [3]: ATG_PPRE_CIS: Attagene CIS-FACTORIAL HepG2 Assay for human Peroxisome Proliferator-activated Response Element (PPRE) (AID 2282958). The settings on record: HepG2 PPRE cis-element reporter, Attagene transcription factor profiling; actives raise or lower the signal. Put shortly: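 Read-out: fluorescent reporter mRNA fragments resolved by capillary electrophoresis after RT-PCR. HepG2 cells carried transiently transfected PPRE-driven cis reporter constructs and were dosed for 24 h; gain or loss of signal fitted relative to DMSO.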

Assay [4] is described as follows: ATG_RORE_CIS: Attagene CIS-FACTORIAL HepG2 Assay for human RAR-related Orphan Receptor Element (RORE) (AID 2282959). The settings on record: HepG2 Attagene cis-factorial RORE reporter, mRNA; actives raise or lower the signal. In a few lines:
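Readout: fluorescent reporter mRNA by RT-PCR plus capillary electrophoresis, 24 h after dosing transfected HepG2 cells. Endogenous transcription factor activity on a cis promoter element is measured. Gain or loss of signal fitted against DMSO.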

Assay [5] can be described thus: ATG_Sox_CIS: Attagene CIS-FACTORIAL HepG2 Assay for human SRY-box transcription factor (SOX) (AID 2282960). The settings on record: HepG2 Attagene cis-factorial SOX reporter, mRNA; actives raise or lower the signal. In a few lines: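 Read-out: fluorescent RT-PCR products of SOX1-linked reporter transcripts resolved by capillary electrophoresis, fitted bidirectionally against DMSO. Transiently transfected HepG2 cells, 24 h after chemical exposure, endogenous transcription factor activity.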

Assay [6] deals with Transcription factor Sp1 (Homo sapiens) (UniProt P08047). The experiment in a line: ATG_Sp1_CIS: Attagene CIS-FACTORIAL HepG2 Assay for human Specificity Protein 1 (Sp1) (AID 2282961). Particulars: HepG2 Sp1 cis-reporter transcription, actives raise or lower the signal. In a few lines:
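Read-out: fluorescence of 6-FAM-labeled, HpaI-digested RT-PCR products separated by capillary electrophoresis. HepG2 cells carried transfected cis-element reporter units and were exposed to chemicals for 24 h; gain or loss of signal fitted relative to DMSO.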

A short description of assay [7]: ATG_SREBP_CIS: Attagene CIS-FACTORIAL HepG2 Assay for human Sterol Regulatory Element Binding (SREBP) (AID 2282962). Particulars: HepG2 Attagene cis-factorial SREBP reporter, mRNA; actives raise or lower the signal. In a few lines:
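In this cis-format assay, HepG2 liver cells express reporters controlled by promoter elements responsive to native transcription factors. Exposure lasts 24 h; reporter mRNA fluorescence from capillary electrophoresis gives the signal, fitted bidirectionally against DMSO.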

In assay [8] the target is Signal transducer and activator of transcription 3 (Homo sapiens) (UniProt P40763). As to the kind of experiment: ATG_STAT3_CIS: Attagene CIS-FACTORIAL HepG2 Assay for human Signal Transducer and Activator of Transcription 3 (STAT3) (AID 2282963). The settings on record: HepG2, Attagene cis-factorial STAT3 reporter transcription; actives raise or lower the signal. In a few lines:
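HepG2, MRTU-transfected, 24 h dosing. RNA → RT → PCR → FAM label → HpaI → CE. Bidirectional fit vs DMSO.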

The nature of assay [9]: ATG_TCF_b_cat_CIS: Attagene CIS-FACTORIAL HepG2 Assay for human T-Cell-Factor with beta-catenin (TCF/b-cat) (AID 2282965). Particulars: HepG2 TCF/beta-catenin cis-reporter transcription, actives raise or lower the signal. In a few lines:
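HepG2 cells transiently transfected with multiple cis-promoter-regulated reporter transcription units, so endogenous transcription factor activity is measured. Reporter mRNA read 24 hours after dosing by RT-PCR, fluorescent labelling and capillary electrophoresis; bidirectional fitting against DMSO.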

Assay [10] is described as follows: ATG_TAL_CIS: Attagene CIS-FACTORIAL HepG2 Assay for human TAL Basal Promoter (AID 2282966).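 Also: background control endpoint measuring basal TAL promoter reporter mRNA not a specific factor.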 The settings on record: HepG2 Attagene cis-factorial TAL promoter reporter; actives raise or lower the signal. Put shortly:
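Human hepatoma HepG2 cells, transfected with promoter-regulated reporter units, were treated 24 h. Reporter transcript levels, measured through RT-PCR and capillary electrophoresis, were fitted for gain or loss relative to DMSO.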

Assay [11] can be described thus: ATG_TGFb_CIS: Attagene CIS-FACTORIAL HepG2 Assay for human Transforming Growth Factor (TGF) (AID 2282967). The settings on record: HepG2 Attagene CIS TGFb reporter, mRNA transcription; actives raise or lower the signal. Put shortly: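 HepG2 cells transiently transfected with cis-promoter-driven multiplexed reporter units; 24 h compound exposure. Reporter mRNA measured by RT-PCR, 6-FAM labeling, HpaI digestion and capillary electrophoresis; bidirectional fit versus DMSO baseline.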

The target of assay [12] is X-box-binding protein 1 (Homo sapiens) (UniProt P17861). As to the kind of experiment: ATG_Xbp1_CIS: Attagene CIS-FACTORIAL HepG2 Assay for human X-box Binding Protein 1 (XBP1) (AID 2282972). Particulars: HepG2 XBP1 cis-element reporter, Attagene multiplex; actives raise or lower the signal. Put shortly:
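Changes in reporter transcript abundance, read by RT-PCR and capillary electrophoresis, reflect endogenous transcription factor activity. Transfected HepG2 cells received compound for 24 hours; DMSO defined baseline for bidirectional analysis.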

Assay [13] can be described thus: ATG_TA_CIS: Attagene CIS-FACTORIAL HepG2 Assay for human TA Basal Promoter (AID 2282964). The settings on record: HepG2 Attagene CIS-factorial TA basal promoter reporter; actives raise or lower the signal. In a few lines: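 HepG2 cells transiently transfected with multiplexed cis-promoter reporter units, dosed 24 h. Reporter mRNA measured by RT-PCR, 6-FAM labelling, HpaI digestion and capillary electrophoresis; bidirectional fit versus DMSO baseline, serving as background control.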

The nature of assay [14]: ATG_VDRE_CIS: Attagene CIS-FACTORIAL HepG2 Assay for human Vitamin D Receptor Element (VDRE) (AID 2282968). Particulars: HepG2 VDRE cis-reporter transcription, actives raise or lower the signal. Put shortly:
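Steps: transfect HepG2 with multiple reporter transcription units; dose chemicals 24 h; isolate RNA; RT-PCR; label with 6-FAM primer extension; HpaI digest; capillary electrophoresis. Curves fitted both directions against DMSO.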

Assay [15] deals with Estrogen receptor (Homo sapiens) (UniProt P03372). The experiment in a line: ATG_ERa_TRANS: Attagene TRANS-FACTORIAL HepG2 Assay for human Estrogen Receptor alpha (ERa) (AID 2282970; active = hit-call score of the fitted dose curve at least 0.9, where 1 is the maximum). The settings on record: HepG2 Attagene TRANS ERa GAL4 reporter, mRNA. Put shortly: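 Signal derives from fluorescence of labelled reporter PCR fragments separated by capillary electrophoresis. HepG2 cells transiently carrying multiple GAL4-UAS reporter units were treated 24 hours, and induction above DMSO baseline was fitted as activity.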

Assay [16] in a line: ATG_M_19_TRANS: Attagene TRANS-FACTORIAL HepG2 Assay for M19 Transcription Factor (Internal Marker) (AID 2282974; active = hit-call score of the fitted dose curve at least 0.9, where 1 is the maximum). Particulars: HepG2 Attagene TRANS-FACTORIAL M19 internal marker reporter. Put shortly:
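24 h chemical exposure of transiently transfected HepG2 (MRTU library). RNA → oligo(dT) RT → PCR → 6-FAM labelling → HpaI cut → CE fluorescence. Positive-direction fit vs DMSO baseline; background internal-marker readout.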

The nature of assay [17]: ATG_GAL4_TRANS: Attagene TRANS-FACTORIAL HepG2 Assay for GAL4 (Internal Marker) (AID 2282976; active = hit-call score of the fitted dose curve at least 0.9, where 1 is the maximum). Particulars: HepG2 Attagene TRANS GAL4 internal marker reporter. Put shortly: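 Liver HepG2 line bearing multiplexed GAL4-UAS reporter constructs; 24 h chemical treatment. Transcripts were quantified as fluorescent fragments on capillary electrophoresis after RT-PCR and HpaI cut, with activity fitted upward from DMSO.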

The target in assay [18] is Steroid hormone receptor ERR1 (Homo sapiens) (UniProt P11474). The experiment in a line: ATG_ERRa_TRANS: Attagene TRANS-FACTORIAL HepG2 Assay for human Estrogen-Related Receptor alpha (ERRa) (AID 2282971; active = hit-call score of the fitted dose curve at least 0.9, where 1 is the maximum). The settings on record: HepG2 Attagene TRANS reporter, ERRa transactivation. In a few lines: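 Signal gain relative to DMSO for an ERRa-Gal4 chimeric receptor, read as reporter mRNA by RT-PCR/capillary electrophoresis. Human HepG2 liver cells, transient multiplex reporter transfection, 24 h chemical exposure.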

Assay [19] concerns the target Estrogen-related receptor gamma (Homo sapiens) (UniProt P62508). The experiment in a line: ATG_ERRg_TRANS: Attagene TRANS-FACTORIAL HepG2 Assay for human Estrogen-Related Receptor gamma (ERRg) (AID 2282977; active = hit-call score of the fitted dose curve at least 0.9, where 1 is the maximum;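 also: hits increase reporter signal over DMSO so potencies reflect activators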). Particulars: HepG2 Attagene TRANS reporter, ERRg transactivation. In a few lines:
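Exogenous NR-Gal4 chimera activity measured as reporter transcript induction after 24 h in transiently transfected HepG2 cells. RNA reverse-transcribed, PCR-amplified, 6-FAM-labelled and resolved by capillary electrophoresis; increase over DMSO baseline.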

Assay [20] concerns the target Nuclear receptor subfamily 1 group I member 3 (Homo sapiens) (UniProt Q14994). The experiment in a line: ATG_CAR_TRANS: Attagene TRANS-FACTORIAL HepG2 Assay for human Constitutive Androstane Receptor (CAR) (AID 2282969; active = hit-call score of the fitted dose curve at least 0.9, where 1 is the maximum;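 also: activators raise reporter mRNA above DMSO so AC50 marks induction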). The settings on record: HepG2 Attagene TRANS-FACTORIAL CAR reporter. Put shortly: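 Steps: transient transfection of HepG2 with multiple GAL4-UAS reporter units; 24 h compound incubation; RNA isolation, RT-PCR, 6-FAM primer extension, HpaI digest; capillary electrophoresis. Gain-of-signal relative to DMSO negative control.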

The term AC50 denotes the concentration at which the activity in the assay is half-maximal.

Sequence of Estrogen receptor (Homo sapiens) (P03372 whole entry, looked up, the tested form may be a part): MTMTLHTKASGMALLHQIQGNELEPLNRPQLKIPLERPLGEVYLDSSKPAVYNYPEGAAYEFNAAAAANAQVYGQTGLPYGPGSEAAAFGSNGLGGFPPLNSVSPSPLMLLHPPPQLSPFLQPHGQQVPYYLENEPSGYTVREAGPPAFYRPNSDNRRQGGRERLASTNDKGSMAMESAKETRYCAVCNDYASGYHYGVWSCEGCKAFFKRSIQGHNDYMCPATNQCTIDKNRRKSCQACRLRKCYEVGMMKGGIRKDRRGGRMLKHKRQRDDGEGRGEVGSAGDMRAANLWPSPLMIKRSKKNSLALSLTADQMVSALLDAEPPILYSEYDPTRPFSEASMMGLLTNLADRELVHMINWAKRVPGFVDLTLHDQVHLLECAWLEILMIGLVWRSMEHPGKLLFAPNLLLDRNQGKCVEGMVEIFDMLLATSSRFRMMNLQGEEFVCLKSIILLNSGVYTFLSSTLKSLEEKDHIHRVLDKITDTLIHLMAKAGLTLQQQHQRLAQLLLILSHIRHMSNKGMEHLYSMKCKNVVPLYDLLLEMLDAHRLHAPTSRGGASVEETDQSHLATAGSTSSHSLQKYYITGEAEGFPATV
Sequence of Paired box protein Pax-6 (Homo sapiens) (P26367 whole entry, looked up): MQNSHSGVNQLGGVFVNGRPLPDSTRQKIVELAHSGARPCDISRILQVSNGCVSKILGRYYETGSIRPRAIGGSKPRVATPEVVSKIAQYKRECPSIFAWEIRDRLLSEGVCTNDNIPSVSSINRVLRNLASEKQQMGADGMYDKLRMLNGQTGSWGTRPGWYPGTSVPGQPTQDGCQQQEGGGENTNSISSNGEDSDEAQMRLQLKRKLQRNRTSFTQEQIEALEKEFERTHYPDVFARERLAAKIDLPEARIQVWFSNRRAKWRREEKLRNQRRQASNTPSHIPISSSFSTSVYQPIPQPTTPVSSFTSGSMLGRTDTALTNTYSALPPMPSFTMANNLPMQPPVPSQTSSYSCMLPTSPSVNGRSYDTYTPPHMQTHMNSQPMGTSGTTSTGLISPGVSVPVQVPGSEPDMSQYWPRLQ
Sequence of X-box-binding protein 1 (Homo sapiens) (P17861 whole entry, looked up): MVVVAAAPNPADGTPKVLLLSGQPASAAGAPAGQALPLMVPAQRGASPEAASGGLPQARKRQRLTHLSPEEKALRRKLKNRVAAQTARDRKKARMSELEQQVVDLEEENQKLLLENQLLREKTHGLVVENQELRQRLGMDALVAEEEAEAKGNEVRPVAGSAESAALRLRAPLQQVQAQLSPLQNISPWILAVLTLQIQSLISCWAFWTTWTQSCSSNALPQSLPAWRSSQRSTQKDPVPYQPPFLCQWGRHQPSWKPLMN
Sequence of Signal transducer and activator of transcription 3 (Homo sapiens) (P40763 whole entry, looked up): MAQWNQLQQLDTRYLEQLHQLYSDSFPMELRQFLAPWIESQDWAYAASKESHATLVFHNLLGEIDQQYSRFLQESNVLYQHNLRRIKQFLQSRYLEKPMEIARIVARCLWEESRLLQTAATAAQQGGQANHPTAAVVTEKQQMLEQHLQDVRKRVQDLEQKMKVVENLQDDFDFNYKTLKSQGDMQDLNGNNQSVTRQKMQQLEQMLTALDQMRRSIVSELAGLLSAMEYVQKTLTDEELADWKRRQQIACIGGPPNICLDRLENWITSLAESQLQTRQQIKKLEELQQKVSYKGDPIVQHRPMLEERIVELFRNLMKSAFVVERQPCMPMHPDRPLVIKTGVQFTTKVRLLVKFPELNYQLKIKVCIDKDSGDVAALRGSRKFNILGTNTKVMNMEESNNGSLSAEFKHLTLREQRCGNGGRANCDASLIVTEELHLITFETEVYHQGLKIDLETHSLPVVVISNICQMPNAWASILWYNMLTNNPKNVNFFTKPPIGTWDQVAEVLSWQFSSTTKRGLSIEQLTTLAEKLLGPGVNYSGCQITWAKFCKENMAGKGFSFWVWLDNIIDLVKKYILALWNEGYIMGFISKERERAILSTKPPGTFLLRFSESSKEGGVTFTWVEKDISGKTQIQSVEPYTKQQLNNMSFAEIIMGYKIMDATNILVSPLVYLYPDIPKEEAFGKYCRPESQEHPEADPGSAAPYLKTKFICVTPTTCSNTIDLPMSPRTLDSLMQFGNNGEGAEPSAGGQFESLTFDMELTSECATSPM
Sequence of Transcription factor Sp1 (Homo sapiens) (P08047 whole entry, looked up): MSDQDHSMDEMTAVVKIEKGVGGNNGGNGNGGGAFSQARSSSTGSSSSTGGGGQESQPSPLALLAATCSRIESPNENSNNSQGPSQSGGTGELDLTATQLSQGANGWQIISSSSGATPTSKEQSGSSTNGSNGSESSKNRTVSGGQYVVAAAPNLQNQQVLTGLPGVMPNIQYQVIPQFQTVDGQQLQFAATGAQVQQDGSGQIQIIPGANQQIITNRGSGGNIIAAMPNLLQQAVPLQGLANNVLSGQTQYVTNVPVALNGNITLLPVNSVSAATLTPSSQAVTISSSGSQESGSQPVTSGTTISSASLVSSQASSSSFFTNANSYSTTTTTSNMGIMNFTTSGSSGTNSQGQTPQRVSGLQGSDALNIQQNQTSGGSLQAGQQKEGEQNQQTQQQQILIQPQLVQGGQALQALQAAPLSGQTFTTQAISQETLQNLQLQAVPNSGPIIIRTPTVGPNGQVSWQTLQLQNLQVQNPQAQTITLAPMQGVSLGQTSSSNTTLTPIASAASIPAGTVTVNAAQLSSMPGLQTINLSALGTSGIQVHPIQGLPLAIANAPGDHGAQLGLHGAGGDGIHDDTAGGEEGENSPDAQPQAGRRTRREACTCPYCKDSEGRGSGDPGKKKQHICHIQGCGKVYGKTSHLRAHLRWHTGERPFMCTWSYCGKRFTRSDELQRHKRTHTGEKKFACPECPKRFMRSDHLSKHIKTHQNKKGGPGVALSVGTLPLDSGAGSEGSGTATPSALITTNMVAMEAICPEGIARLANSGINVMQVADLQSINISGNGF
Sequence of Nuclear receptor subfamily 1 group I member 3 (Homo sapiens) (Q14994 whole entry, looked up, the tested form may be a part): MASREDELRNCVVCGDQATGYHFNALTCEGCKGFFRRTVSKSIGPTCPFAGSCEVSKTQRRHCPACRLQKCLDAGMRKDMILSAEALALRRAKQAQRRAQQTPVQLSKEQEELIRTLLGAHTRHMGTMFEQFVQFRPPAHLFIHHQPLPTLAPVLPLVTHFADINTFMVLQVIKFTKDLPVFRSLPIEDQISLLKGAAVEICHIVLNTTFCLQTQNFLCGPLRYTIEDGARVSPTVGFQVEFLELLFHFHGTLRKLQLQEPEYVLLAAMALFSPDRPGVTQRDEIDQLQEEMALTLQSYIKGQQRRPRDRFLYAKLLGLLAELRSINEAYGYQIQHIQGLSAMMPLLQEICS
Sequence of Steroid hormone receptor ERR1 (Homo sapiens) (P11474 whole entry, looked up, the tested form may be a part): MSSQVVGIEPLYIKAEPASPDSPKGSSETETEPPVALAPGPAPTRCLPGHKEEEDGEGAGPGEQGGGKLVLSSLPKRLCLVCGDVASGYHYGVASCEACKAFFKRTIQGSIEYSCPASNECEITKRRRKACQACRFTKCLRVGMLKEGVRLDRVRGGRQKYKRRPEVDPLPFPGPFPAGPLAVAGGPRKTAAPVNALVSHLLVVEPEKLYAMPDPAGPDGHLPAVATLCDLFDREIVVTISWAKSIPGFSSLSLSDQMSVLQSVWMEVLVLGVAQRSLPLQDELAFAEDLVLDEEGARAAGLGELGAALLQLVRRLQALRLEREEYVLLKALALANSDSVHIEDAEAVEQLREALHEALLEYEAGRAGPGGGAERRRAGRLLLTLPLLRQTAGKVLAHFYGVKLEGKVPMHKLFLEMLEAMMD
Sequence of Estrogen-related receptor gamma (Homo sapiens) (P62508 whole entry, looked up, the tested form may be a part): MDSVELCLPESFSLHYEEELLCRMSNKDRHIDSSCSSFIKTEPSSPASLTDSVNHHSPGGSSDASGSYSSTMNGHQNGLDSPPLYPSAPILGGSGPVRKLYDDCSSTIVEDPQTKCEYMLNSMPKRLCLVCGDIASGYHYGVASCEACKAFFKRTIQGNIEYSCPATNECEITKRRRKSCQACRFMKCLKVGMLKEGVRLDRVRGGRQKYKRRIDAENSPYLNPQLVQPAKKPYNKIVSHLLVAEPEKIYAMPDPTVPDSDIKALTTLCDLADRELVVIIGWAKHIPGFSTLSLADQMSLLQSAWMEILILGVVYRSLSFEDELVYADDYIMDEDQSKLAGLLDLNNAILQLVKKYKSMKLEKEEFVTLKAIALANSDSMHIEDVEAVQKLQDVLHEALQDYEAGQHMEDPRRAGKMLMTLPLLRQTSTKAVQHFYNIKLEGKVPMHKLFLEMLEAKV

As for `COC(=O)/C=C\C(=O)O`, the compound was classed as inactive in [1], in assay [3], in [4], in [5], in assay [6] and in [7]. Further, the compound was called inactive in [8], in assay [9], in assay [10], in [11] and in [12]. The AC50 in assay [2] is 30.7 µM (active).
Take `CC[C@H]1OC(=O)[C@H](C)[C@@H](O[C@H]2C[C@@](C)(OC)[C@@H](O)[C@H](C)O2)[C@H](C)[C@@H](O[C@@H]2O[C@H](C)C[C@H](N(C)C)[C@H]2O)[C@](C)(O)C[C@@H](C)C(=NOCOCCOC)[C@H](C)[C@@H](O)[C@]1(C)O`: the compound was called inactive in assay [1], in assay [2], in assay [3], in [4], in [5] and in assay [6]. The compound was called inactive in [7], in [8], in assay [13], in [9], in assay [14] and in assay [15]. For the same compound, the result in assay [12], in assay [16] and in [17] was inactive.
`COC(=O)c1ccc2cc(C(=O)OC)ccc2c1`: the compound was classed as inactive in [1], in [2], in assay [3], in assay [4], in assay [5] and in [6]. Besides, the result in assay [7], in assay [8], in assay [13], in assay [10], in [11] and in [15] was inactive. Also, the compound was classed as inactive in [18], in assay [12] and in [19].
Regarding `CCOC(=O)CC`, the call in [1], in assay [2], in assay [3], in assay [4], in assay [5] and in assay [6] was inactive. Besides, the compound was called inactive in assay [7], in assay [8], in [13], in assay [9], in [11] and in assay [20]. For the same compound, the compound was called inactive in [15] and in assay [12].
Regarding `C=CC(C)(CCC=C(C)C)OC(=O)CC(C)C` (configuration not stated), the compound was called inactive in assay [1], in [3], in [4], in assay [5], in [6] and in assay [8]. The call in [9], in assay [10], in [11], in assay [14], in assay [20] and in assay [15] was inactive. Also, the compound was called inactive in assay [12] and in assay [16]. For the same compound, the AC50 in assay [2] is 6.26 µM (active); in assay [7], 118 µM (active).
